Where “and” joins values, the source holds several entries; their conditions need not be identical. Identical values can stand only once. Results filed as inconclusive are left out. Entries that show only a call come without a potency. Calls of active or inactive are those of the source. Unless noted, calls follow the shape of the dose curve; as a rule, active = well fitted curve in the direction sought with a large enough effect; inconclusive = small, poorly fitted or top-dose-only effect, or another doubt; inactive = no such curve, though single readings can be large; an effect the other way counts as inactive or inconclusive.
Assays:
[1] = biological target: Cytochrome P450 1A2 (Homo sapiens) (UniProt P05177); test: p450-cyp1a2 (AID 410; calls by dose curve)
Summary of the method: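 Inhibition was calculated relative to 57 uM furafylline (full inhibition). The reaction used human CYP1A2 at 20nM with Luciferin-ME at its Km, 100uM, driven by an NADPH-regenerating system for 60 min at room temperature.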

[2] = NFAT Signaling Pathway (AID 444; active = well fitted curve in either direction with a large enough effect, not every such curve was filed as active;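 also: carbachol stimulus at about its EC50 of 1 µM final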); conditions: Jurkat NFAT-bla M1, carbachol, beta-lactamase ratio, 5 h
Summary of the method: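 Read-out: CCF4 FRET ratio (460 nm/530 nm) after 1 h RT dye loading, used for %activity and AC50 from titration series. Cells: Jurkat NFAT-β-lactamase/M1 line, treated with compound plus 1 uM carbachol for 5 h, 37 °C.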

[3] = biological target: Mitogen-activated protein kinase 10 (Mus musculus) (UniProt Q61831); test: JNK3 AlphaScreen Assay (AID 530; active = well fitted curve in either direction with a large enough effect, not every such curve was filed as active;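 also: kinase came from lysate of stimulated human HepG2 cells; signal reports phosphorylation of biotinylated GST-cJun 1-79 at Ser73 with 10 µM ATP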)
Summary of the method: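 Room-temperature AlphaScreen kinase assay; pre-activated HepG2 lysate as JNK3 source, biotin-GST-cJun(1-79) substrate, 10 uM ATP, compound 15 min preincubation.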

[4] = biological target: 3',5'-cyclic-AMP phosphodiesterase 4B (Homo sapiens) (UniProt Q07343); test: qHTS Assay for Inhibitors of PDE-IV (AID 607; active = well fitted activation curve with a large enough effect in the main read-out, with a control signal flat, not every such curve was filed as active)
Summary of the method: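 The readout is membrane depolarisation from a cAMP-sensing CNG channel, detected with a potential dye at ex 535/em 590. Cells were HEK293-derived (endogenous PDE-IV) at 1000 cells/well, titrated up to 22.9 uM final.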

[5] = biological target: Guanine nucleotide-binding protein G(i) subunit alpha-1 (Homo sapiens) (UniProt P63096); test: qHTS Assay for Inhibitors of RGS12 GoLoco Motif Activity (Green Fluorophore) (AID 879);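 also: negative values mean loss of peptide binding seen as reduced polarization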
Summary of the method: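 Fluorescence polarization assay: 50 nM Gαi1 with 10 nM FITC-labeled RGS12 GoLoco peptide in 10 mM Tris pH 7.5, 150 mM NaCl, 0.1 mM GDP, 0.05% NP40, 10 min at room temperature with compound.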

[6] = biological target: Muscarinic acetylcholine receptor M1 (Rattus norvegicus) (UniProt P08482); test: qHTS Assay for Antagonists of Acetylcholine Muscarinic M1 Receptor: Measurement of IP-One Response (AID 944); also: nearly all actives have a fitted effect of over 75% in size
Summary of the method: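 Steps: plate transfected CHO-M1 cells overnight; add test compound, 10 min; add carbachol (200 nM, EC80) in stimulation buffer with LiCl; incubate 30 min; add labelled IP1 tracer and anti-IP1 antibody in lysis buffer; read HTRF after 10 min.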

[7] = biological target: Pyruvate kinase (Leishmania mexicana) (UniProt Q27686); test: qHTS Validation Assay for Inhibitors of Leishmania Mexicana Pyruvate Kinase (AID 945)
Summary of the method: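 LmPYK E451W 0.2 nM; 0.5 mM PEP, 0.1 mM ADP, 7 mM MgCl2, 50 mM KCl, imidazole pH 7.2, 0.01% Tween 20, 0.05% BSA; 1 h RT; PKLight luminescence; DMSO-normalized.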

[8] = biological target: Alpha-galactosidase (Coffea arabica) (UniProt Q42656); test: Counterscreen for Glucocerebrosidase Inhibitors: qHTS Assay for Coffee Bean alpha-Galactosidase at pH 4.5 (AID 957)
Summary of the method: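 AC50 values derive from Hill-equation modeling of concentration-response data, normalized to no-enzyme and full-activity controls. The pH 4.5 citrate assay used 2 nM coffee bean enzyme and 80 uM fluorogenic substrate for 20 min.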

[9] = biological target: Alpha-galactosidase A (Homo sapiens) (UniProt P06280); test: Counterscreen for Glucocerebrosidase Inhibitors: qHTS Assay for Human alpha-Galactosidase at pH 4.5 (AID 992)
Summary of the method: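 Concentration-response curves (0.7 nM to 77 uM final) were modeled with the Hill equation to give AC50. Reactions: 2 nM enzyme, 80 uM fluorogenic alpha-galactoside, pH 4.5 citric acid buffer, 20 min, room temperature.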

[10] = biological target: Alpha-galactosidase (Coffea arabica) (UniProt Q42656); test: Counterscreen for Glucocerebrosidase Inhibitors: qHTS Assay for Coffee Bean alpha-Galactosidase at pH 5.9 (AID 998)
Summary of the method: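 Compounds were titrated from 0.7 nM to 77 uM against green coffee bean alpha-galactosidase (2 nM) using 80 uM fluorogenic 4-methylumbelliferyl substrate. After 20 min at room temperature, reactions were stopped at pH 10 and read by fluorescence.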

[11] = qHTS Assay for Lipid Storage Modulators (AID 1519; calls by dose curve); conditions: Drosophila S3 cells, BODIPY lipid droplet/cell ratio, laser cytometry, cells loaded with oleic acid; for activity change, negative = inhibition: at 57.5 µM (top of the series)
Summary of the method: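 Cells seeded at 5,000 per well were treated with compounds over a concentration series and loaded with oleic acid (400 uM, as added). Lipid droplet fluorescence (488 nm excitation, 500-530 nm channel) was read by laser-scanning cytometry and normalized to 20 uM Triacsin C.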

[12] = biological target: DNA dC->dU-editing enzyme APOBEC-3G (Homo sapiens) (UniProt Q9HC16); test: qHTS for inhibitors of Vif-A3G interactions: Validation (AID 588379)
Summary of the method: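 HeLa cells stably expressing Vif and A3G-eYFP, 700 cells/well, incubated overnight at 37 deg C, then exposed to compound overnight at 37 deg C. Inhibition of Vif-mediated degradation read as increased yellow fluorescence (Ex 488/Em 500-530) by laser-scanning cytometry.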

[13] = tested on: Zika virus NS2B-NS3 protease; test: Primary screen GU AMC qHTS for Zika virus inhibitors (AID 1347154); also: nearly all actives have a fitted effect of over 70% in size
Summary of the method: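 Fluorogenic AMC-substrate cleavage by noncovalent NS2B-NS3 protease complex (25 nM, pH 8.0 Tris buffer with Tween 20) followed for 15 minutes at room temperature (~20% conversion). Percent inhibition from ex340/em450 signal change, fitted by 4-parameter Hill equation.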

[14] = Primary qHTS for small molecule stabilizers of the endoplasmic reticulum resident proteome: Secreted ER Calcium Modulated Protein (SERCaMP) assay (AID 1508630)
Summary of the method: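 GLuc-SERCaMP-expressing SH-SY5Y cells, pretreated 16 h with compound, are challenged with thapsigargin to empty ER calcium stores; after 4 h, coelenterazine is added directly to the medium and luminescence is imaged.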

[15] = biological target: Cytochrome P450 3A4 (Homo sapiens) (UniProt P08684); test: qHTS Assay for Activators of Cytochrome P450 3A4 (AID 885); also: nearly all actives have a fitted effect of over 65% in size
Summary of the method: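 Steps: enzyme/substrate mix dispensed; compound added, 10 min RT; NADPH regeneration solution added, 60 min RT; luciferin detection buffer stops reaction; 20 min later luminescence measured.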

[16] = biological target: Cytochrome P450 2D6 (Homo sapiens) (UniProt P10635); test: qHTS Assay for Inhibitors and Substrates of Cytochrome P450 2D6 (AID 891); also: potency is read from the fitted curve at half-maximal effect; nearly all actives have a fitted effect of over 60% in size
Summary of the method: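 Human CYP2D6 (5 nM) with 30 uM Luciferin-ME EGE (at Km) in 100 mM KPO4, compound preincubated 10 min, then NADPH regeneration system for 60 min at room temperature. Luciferin read by luminescence; normalized to 1.43 uM quinidine.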

[17] = biological target: Ubiquitin carboxyl-terminal hydrolase 1 (Homo sapiens) (UniProt O94782); test: Inhibitors of USP1/UAF1: Pilot qHTS (AID 504865);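 also: rhodamine fluorescence freed from ubiquitin-rhodamine substrate followed over time; top concentration of the series differs between compounds; nearly all actives have a fitted effect of over 35% in size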
Summary of the method: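 Kinetic fluorescence assay: 1nM USP1/UAF1, 15 min compound preincubation, then 150nM Ub-Rho; 480/540 nm.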

[18] = biological target: Glucocorticoid receptor (Homo sapiens) (UniProt P04150); test: GR-GFP Redistribution (AID 450;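 active = compounds whose dose series gives a full or clear partial fitted curve of increased nuclear translocation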; also: potency is read from the fitted curve at half-maximal effect); conditions: U2OS GR-GFP nuclear translocation, laser cytometry, 2 h
[19] = biological target: Glucocorticoid receptor (Homo sapiens) (UniProt P04150); test: GR-EFC Redistribution (AID 451; calls by dose curve; also: potency is read from the fitted curve at half-maximal effect); conditions: CHO-K1 GR-EFC translocation, beta-gal luminescence, 2 h
Summary of the method: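 Translocation of GR-ED fusion to nuclear EA restores b-gal, read by luminescence after 1 h room-temperature detection. Engineered CHO-K1 biosensor cells, 1,000/well, exposed 2 h at 37 C to titrations up to 46 uM final.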

[20] = biological target: Rap guanine nucleotide exchange factor 3 (Homo sapiens) (UniProt O95398); test: Confirmatory qHTS for antagonist of cAMP-regulated guanine nucleotide exchange factor 3 (EPAC1) (AID 1645880); also: nearly all actives have a fitted effect of over 55% in size
Summary of the method: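 Nucleotide exchange uses 100 nM EPAC1, 250 nM RAP1B-BODIPY-GDP and 50 uM GDP, with compounds in a concentration-titration series. After 5 min at room temperature, fluorescence (480 nm ex/540 nm em) is read every 5 min for 30 min. Data are normalized to control ATA and DMSO.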

[21] = biological target: Rap guanine nucleotide exchange factor 4 (Homo sapiens) (UniProt Q8WZA2); test: Confirmatory qHTS for antagonist of cAMP-regulated guanine nucleotide exchange factor 4 (EPAC2) (AID 1645885); also: potency is read from the fitted curve at half-maximal effect; nearly all actives have a fitted effect of over 25% in size
[22] = NCATS anti-infectives library activity on HEK293 viability as a counter-qHTS vs the C. elegans viability qHTS (AID 1745854);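 also: HEK293 cells exposed to compounds for 24 hr before the viability read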
Summary of the method: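 Cytotoxicity in human HEK293 cells is measured by ATP-dependent CellTiter-Glo luminescence following a 24 hr incubation with titrated library compounds at 37C. Top final concentration is 41.7 uM.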

[23] = NCATS anti-infectives library activity on the primary C. elegans qHTS viability assay (AID 1745855; calls by dose curve)
Summary of the method: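 Viability is taken from GFP fluorescence of PE254-GFP-FLuc C. elegans imaged by laser cytometry over 7 days. Ten L1 worms per well grow at 21 °C on TOP10 E. coli capsules with titrated compound; levamisole marks toxicity.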

[24] = measured here: cell count channel max response
[25] = measured here: lipid channel max response

Chain of Glucocorticoid receptor (Homo sapiens) (P04150 whole entry, looked up, the tested form may be a part): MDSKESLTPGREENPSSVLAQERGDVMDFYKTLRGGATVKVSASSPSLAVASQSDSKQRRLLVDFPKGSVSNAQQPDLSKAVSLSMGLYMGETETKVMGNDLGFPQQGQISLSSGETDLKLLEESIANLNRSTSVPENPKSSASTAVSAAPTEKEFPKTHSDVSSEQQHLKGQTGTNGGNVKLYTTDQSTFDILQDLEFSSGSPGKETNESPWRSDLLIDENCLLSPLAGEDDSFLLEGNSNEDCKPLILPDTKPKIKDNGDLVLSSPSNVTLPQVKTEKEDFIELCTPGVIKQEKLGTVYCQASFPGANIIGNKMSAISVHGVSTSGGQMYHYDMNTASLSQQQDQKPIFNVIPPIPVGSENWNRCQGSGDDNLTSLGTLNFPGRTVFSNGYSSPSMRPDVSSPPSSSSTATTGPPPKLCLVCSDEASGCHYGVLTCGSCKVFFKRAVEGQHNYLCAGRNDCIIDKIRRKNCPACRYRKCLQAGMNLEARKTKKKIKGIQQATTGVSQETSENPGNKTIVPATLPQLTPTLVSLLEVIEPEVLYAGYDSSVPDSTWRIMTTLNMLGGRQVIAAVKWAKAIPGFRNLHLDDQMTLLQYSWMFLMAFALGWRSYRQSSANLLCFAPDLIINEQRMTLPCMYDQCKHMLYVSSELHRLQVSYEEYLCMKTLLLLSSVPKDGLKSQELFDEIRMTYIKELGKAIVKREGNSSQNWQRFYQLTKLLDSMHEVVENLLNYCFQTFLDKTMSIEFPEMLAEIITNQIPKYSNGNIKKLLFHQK
Chain of Cytochrome P450 1A2 (Homo sapiens) (P05177 whole entry, looked up): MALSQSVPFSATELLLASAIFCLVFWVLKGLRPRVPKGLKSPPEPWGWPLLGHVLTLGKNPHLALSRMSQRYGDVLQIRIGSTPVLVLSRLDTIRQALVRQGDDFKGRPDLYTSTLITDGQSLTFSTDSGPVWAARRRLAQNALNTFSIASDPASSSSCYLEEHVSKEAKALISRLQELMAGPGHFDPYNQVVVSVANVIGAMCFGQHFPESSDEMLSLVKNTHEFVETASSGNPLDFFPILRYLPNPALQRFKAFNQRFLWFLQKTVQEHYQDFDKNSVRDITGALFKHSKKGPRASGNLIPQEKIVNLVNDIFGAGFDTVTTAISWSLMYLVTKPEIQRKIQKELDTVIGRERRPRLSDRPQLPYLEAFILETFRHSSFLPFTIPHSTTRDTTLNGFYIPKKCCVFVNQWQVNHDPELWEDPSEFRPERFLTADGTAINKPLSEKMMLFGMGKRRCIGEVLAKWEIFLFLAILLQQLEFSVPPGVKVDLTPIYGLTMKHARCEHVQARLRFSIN
Chain of DNA dC->dU-editing enzyme APOBEC-3G (Homo sapiens) (Q9HC16 whole entry, looked up): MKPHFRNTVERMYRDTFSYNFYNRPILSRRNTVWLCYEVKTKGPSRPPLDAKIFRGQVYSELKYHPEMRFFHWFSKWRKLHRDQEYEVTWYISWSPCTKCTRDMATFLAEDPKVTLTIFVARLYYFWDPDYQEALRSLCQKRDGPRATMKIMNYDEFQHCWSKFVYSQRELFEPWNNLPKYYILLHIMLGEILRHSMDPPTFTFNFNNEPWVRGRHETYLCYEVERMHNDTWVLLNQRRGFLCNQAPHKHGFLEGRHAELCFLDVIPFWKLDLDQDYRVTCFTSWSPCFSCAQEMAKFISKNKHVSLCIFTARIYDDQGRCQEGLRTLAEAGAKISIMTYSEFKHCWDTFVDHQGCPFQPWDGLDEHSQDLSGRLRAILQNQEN
Chain of Ubiquitin carboxyl-terminal hydrolase 1 (Homo sapiens) (O94782 whole entry, looked up): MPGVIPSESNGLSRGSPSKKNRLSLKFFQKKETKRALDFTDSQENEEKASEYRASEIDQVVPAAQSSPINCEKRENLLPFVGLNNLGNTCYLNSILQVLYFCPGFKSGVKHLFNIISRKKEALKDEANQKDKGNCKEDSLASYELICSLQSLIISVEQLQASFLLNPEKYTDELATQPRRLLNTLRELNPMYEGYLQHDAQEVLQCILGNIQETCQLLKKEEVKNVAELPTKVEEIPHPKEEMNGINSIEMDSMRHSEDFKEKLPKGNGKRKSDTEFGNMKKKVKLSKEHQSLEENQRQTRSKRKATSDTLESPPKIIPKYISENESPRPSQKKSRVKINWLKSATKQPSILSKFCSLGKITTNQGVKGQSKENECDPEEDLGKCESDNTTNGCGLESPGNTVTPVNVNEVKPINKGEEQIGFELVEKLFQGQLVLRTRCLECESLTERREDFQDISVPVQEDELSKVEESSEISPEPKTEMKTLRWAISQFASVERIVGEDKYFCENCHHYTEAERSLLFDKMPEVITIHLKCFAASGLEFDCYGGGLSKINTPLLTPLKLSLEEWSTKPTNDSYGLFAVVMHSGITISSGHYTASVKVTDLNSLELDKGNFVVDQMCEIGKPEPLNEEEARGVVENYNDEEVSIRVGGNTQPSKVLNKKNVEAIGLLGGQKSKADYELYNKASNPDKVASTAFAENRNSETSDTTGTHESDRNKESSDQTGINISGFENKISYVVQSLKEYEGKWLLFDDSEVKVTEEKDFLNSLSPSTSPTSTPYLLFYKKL
Chain of 3',5'-cyclic-AMP phosphodiesterase 4B (Homo sapiens) (Q07343 whole entry, looked up): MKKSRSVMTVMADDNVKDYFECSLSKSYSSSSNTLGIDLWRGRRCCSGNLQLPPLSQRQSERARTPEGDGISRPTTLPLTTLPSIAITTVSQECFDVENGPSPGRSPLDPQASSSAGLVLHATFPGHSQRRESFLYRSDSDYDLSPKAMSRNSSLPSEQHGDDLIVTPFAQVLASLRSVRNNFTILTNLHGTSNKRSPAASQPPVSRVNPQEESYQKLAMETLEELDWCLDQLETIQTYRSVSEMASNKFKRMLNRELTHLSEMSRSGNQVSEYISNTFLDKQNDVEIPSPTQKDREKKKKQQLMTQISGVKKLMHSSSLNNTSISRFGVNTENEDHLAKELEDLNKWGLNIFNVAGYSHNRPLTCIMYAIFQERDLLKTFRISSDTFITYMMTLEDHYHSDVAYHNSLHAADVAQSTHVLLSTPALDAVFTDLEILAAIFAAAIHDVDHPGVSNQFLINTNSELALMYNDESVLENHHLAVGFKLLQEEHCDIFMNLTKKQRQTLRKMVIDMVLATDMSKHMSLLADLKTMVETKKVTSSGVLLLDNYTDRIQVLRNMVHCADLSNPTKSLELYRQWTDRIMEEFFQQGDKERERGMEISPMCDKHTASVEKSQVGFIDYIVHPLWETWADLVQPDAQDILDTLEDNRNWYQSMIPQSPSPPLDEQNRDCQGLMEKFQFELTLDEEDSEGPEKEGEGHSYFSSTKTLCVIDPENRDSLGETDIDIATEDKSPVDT
Chain of Cytochrome P450 2D6 (Homo sapiens) (P10635 whole entry, looked up): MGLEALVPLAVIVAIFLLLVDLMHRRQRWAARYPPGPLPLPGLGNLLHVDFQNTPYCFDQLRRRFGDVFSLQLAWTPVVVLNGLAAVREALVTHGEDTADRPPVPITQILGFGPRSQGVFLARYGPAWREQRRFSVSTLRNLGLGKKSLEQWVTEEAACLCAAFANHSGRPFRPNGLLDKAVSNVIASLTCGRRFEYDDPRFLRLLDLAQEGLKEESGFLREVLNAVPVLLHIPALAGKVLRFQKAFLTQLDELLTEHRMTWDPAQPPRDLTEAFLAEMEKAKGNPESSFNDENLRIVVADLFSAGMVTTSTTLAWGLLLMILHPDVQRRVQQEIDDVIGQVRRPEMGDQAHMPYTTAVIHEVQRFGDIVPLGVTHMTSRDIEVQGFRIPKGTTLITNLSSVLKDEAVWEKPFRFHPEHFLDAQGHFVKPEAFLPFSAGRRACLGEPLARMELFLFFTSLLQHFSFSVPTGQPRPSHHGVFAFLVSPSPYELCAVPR
Chain of Cytochrome P450 3A4 (Homo sapiens) (P08684 whole entry, looked up): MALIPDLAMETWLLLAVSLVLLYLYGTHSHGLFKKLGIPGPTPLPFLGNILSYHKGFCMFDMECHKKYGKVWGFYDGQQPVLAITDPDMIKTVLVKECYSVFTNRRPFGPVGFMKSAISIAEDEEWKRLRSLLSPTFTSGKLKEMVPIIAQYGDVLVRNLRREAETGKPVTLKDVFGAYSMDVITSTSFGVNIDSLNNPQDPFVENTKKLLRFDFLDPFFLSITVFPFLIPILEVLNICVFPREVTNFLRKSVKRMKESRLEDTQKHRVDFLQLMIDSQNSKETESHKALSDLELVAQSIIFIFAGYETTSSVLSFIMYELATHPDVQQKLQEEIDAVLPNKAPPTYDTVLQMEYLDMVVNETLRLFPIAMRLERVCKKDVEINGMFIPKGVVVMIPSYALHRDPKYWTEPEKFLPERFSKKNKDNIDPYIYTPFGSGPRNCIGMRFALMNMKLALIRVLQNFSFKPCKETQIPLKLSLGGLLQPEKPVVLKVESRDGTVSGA
Chain of Alpha-galactosidase (Coffea arabica) (Q42656 whole entry, looked up): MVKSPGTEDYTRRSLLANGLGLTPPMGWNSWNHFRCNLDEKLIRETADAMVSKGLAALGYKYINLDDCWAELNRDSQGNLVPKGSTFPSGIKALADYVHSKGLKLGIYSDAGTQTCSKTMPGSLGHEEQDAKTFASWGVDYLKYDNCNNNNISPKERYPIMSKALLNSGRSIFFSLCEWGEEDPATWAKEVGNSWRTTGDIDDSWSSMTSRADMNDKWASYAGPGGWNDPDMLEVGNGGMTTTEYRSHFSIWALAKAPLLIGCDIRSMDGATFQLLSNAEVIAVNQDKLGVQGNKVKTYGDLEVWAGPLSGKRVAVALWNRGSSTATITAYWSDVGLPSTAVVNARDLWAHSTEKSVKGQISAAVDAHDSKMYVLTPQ
Chain of Alpha-galactosidase A (Homo sapiens) (P06280 whole entry, looked up): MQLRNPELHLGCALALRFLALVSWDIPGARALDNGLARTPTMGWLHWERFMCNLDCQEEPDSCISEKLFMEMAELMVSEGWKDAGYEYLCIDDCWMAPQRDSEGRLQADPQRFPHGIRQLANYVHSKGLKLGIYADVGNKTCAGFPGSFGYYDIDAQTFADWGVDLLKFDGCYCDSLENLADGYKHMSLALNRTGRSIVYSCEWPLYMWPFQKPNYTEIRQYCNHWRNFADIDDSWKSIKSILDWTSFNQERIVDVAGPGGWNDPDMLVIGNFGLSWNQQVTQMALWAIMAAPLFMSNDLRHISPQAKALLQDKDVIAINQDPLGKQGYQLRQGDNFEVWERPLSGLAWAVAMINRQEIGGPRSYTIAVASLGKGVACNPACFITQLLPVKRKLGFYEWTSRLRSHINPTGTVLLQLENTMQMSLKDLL

## CC[C@]1(C2=NCCN2)Cc2ccccc2O1
[1]
  Potency: inactive
[2]; at 38 µM (top of the series)
  activity change, negative = inhibition: -18.1% (inactive)
[3]
  outcome: inactive
[4]
  Potency: inactive
[5]
  outcome: inactive
[6]
  Potency: inactive
[7]
  outcome: inactive
[8]
  outcome: inactive
[9]
  outcome: inactive
[10]
  outcome: inactive
[11]
  activity change, negative = inhibition: 2.09% (inactive)
[11]; [24]
  max response: 4.62%
[11]; [25]
  max response: 7.07%
[12]
  Potency: inactive
[13]
  Potency: inactive
[14]
  Potency: inactive

## NC1(c2ccccc2Cl)CCCCC1=O (stereo not drawn)
[13]
  Potency: inactive
[14]
  Potency: inactive

## C[C@]12N[C@@H](Cc3ccccc31)c1ccccc12
[1]
  Potency: inactive
[2]; at 17.2 µM (top of the series)
  activity change, negative = inhibition: -0.0371% (inactive) and -7.29% (inactive)
[3]
  outcome: inactive
[4]
  Potency: inactive
[15]
  Potency: inactive
[16]
  Potency: 79.4 nM (active) and 5.01 µM (active)
[17]
  Potency: inactive
[12]
  Potency: inactive
[13]
  Potency: inactive
[14]
  Potency: inactive

## Oc1ccc2c3c1O[C@H]1c4[nH]c5c(c4C[C@@]4(O)[C@@H](C2)N(CC2CC2)CC[C@]314)C[C@]1(O)[C@H]2Cc3ccc(O)c4c3[C@@]1(CCN2CC1CC1)[C@@H]5O4
[18]
  Potency: > 46 µM (inactive)
[19]
  Potency: > 46 µM (inactive)
[3]
  outcome: inactive
[4]
  Potency: inactive
[11]
  activity change, negative = inhibition: -0.108% (inactive)
[11]; [24]
  max response: 16.4%
[11]; [25]
  max response: 18.7%
[12]
  Potency: inactive
[13]
  Potency: inactive
[14]
  Potency: inactive

## O=C1CS[C@@H](c2ccccc2Cl)c2cc(Cl)ccc2N1
[18]
  Potency: > 46 µM (inactive)
[19]
  Potency: > 46 µM (inactive)
[12]
  Potency: inactive
[13]
  Potency: inactive
[14]
  Potency: inactive
[20]
  Potency: inactive
[21]
  Potency: 49.4 µM (active)

## O=NN1CCCC1c1cccnc1 (stereo not drawn)
[13]
  Potency: inactive
[14]
  Potency: inactive
[22]
  Potency: inactive
[23]
  Potency: inactive

## CC(C)NC[C@H](O)c1ccc(N)c(C#N)c1
[19]
  Potency: > 46 µM (inactive)
[3]
  outcome: inactive
[11]
  activity change, negative = inhibition: 11.2% (inactive)
[11]; [24]
  max response: 17.3%
[11]; [25]
  max response: 26.1%
[17]
  Potency: inactive
[12]
  Potency: inactive
[13]
  Potency: inactive
[14]
  Potency: inactive

— PubChem BioAssay (NCATS)
